# The list is not random: actives were taken first. Their share in the collection is about 7.8%.
# HEK293 cAMP cs: parental HEK293 cAMP activation (counter-screen); parental HEK293 CNG cAMP sensor, membrane potential fluorescence; Potency, µM (series often up to 57.1 µM), for the others: at the top dose activation, most hits filed as activators; 2.5% of 73,000 active; AID 938; also: % of control where 0% means no effect; nearly all actives have a fitted effect of over 55% in size
#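 Parental HEK 293 cells stably expressing a cAMP-gated CNG channel were loaded with membrane potential dye containing 100 uM RO 20-1724 for 60 min. Compound added for 30 min; depolarization read as fluorescence intensity at 590 nm.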
# Bst PK mod: pyruvate kinase (B. stearothermophilus) modulation; purified pyruvate kinase, luminescence ATP production; ribose 5-phosphate activator present at AC10; Potency, µM; 1.2% of 51,000 active; in the data active = potency below about 11 µM; inconclusive = mostly about 12 µM to 25 µM;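 the screen sought inhibitors and activators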;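 also: scaled between full activation by ribose 5 phosphate and full inhibition by luteolin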
# Luciferase inh: firefly luciferase inhibition; purified firefly luciferase, luminescence, 8 min; Potency, µM (series often up to 57.1 µM), without a hit: top-dose activity change, negative = inhibition, actives largely listed as inhibitors; 2.2% of 72,000 active; AID 411; also: % is scaled to controls: 0 for no effect and ±100 for the full control effect; nearly all actives have a fitted effect of over 40% in size
#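 Compounds were tested as concentration series (qHTS) against purified P. pyralis luciferase with luciferin and 10 uM ATP in 50 mM imidazole pH 7.2, 50 mM KCl, 7 mM MgCl2, 0.01% Tween 20, 0.05% BSA. Luminescence was read after 8 min at ambient temperature.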
# ALOX15 inhib: 15-hLO (ALOX15) enzyme inhibition; Potency, µM (titrated, usually from 57.1 µM), without a hit: at the top dose activity change, negative = inhibition, actives largely listed as inhibitors; P16050; AID 887; purified 15hLO-1, xylenol orange hydroperoxide absorbance; 1.4% of 74,000 active; also: % is scaled to controls: 0 for no effect and ±100 for the full control effect; nearly all actives have a fitted effect of over 55% in size
# Target sequence (P16050 whole entry, looked up): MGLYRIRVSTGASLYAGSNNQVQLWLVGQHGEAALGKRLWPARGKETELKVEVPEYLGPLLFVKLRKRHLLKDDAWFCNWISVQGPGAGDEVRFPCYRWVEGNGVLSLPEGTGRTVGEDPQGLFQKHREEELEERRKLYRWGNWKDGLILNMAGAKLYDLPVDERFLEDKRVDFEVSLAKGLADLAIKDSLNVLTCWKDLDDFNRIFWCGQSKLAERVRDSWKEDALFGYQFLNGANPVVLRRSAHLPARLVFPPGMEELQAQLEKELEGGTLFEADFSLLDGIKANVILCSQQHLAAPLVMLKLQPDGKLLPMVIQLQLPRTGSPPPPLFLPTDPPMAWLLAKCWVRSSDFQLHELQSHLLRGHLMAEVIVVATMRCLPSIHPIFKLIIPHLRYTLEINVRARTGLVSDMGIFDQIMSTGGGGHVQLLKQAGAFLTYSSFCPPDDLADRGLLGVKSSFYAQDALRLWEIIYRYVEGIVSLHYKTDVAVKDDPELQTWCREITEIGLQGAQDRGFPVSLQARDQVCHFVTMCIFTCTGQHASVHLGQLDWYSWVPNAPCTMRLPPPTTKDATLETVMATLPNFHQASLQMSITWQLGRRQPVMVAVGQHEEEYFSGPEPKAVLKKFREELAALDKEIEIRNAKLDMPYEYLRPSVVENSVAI
#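 Hydroperoxide formed from arachidonic acid (50 uM) by purified human 15hLO-1 (40 nM) oxidizes ferrous iron, and the ferric-xylenol orange complex is read at 573 versus 405 nm. Compounds were preincubated 15 min; reaction ran 6 min at room temperature.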
# TSHR ag: activates the human thyroid stimulating hormone receptor; HEK293-CNG-TSHR cells (CNG channel as cAMP sensor), membrane potential dye, cAMP; 0.48% of 73,000 active; Potency, µM (doses to about 57.1 µM), without a hit: at the highest dose activation, actives largely listed as activators; P16473; active = well fitted activation curve with a large enough effect in the main read-out, with a control signal flat, not every such curve was filed as active; inconclusive = small, poorly fitted or top-dose-only effect, or a change in a side signal; inactive = no such curve, though single readings can be large or run the other way; % of control where 0% means no effect;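 also: the control signal comes from parental cells without the receptor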
#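 HEK 293 cells stably expressing TSHR and a cAMP-gated CNG channel; parental CNG-only cells as counterscreen. Cells preloaded 60 min with membrane potential dye plus 100 uM RO 20-1724, then compound 30 min; fluorescence read at 590 nm.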
# Tau fil binding: binds recombinant human tau filaments; P10636; recombinant tau filaments, thioflavin S fluorescence, 15 h; filaments grown with octadecylsulfate alongside compound; Potency, µM (titrated, usually from 57.1 µM), for inactives: top-dose activity change, negative = inhibition; 2% of 71,000 active; AID 596;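 also: % is scaled to controls: 0 for no effect and ±100 for the full control effect; actives lower thioflavin S fluorescence by blocking filaments or displacing dye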
#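 Recombinant tau protein (human, 1 uM final) plus 30 uM ODS in HEPES pH 7.4 with NaCl, DTT and thioflavine S. Compound present from the start; fluorescence at 510 nm after 15 h, 37 C.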
# * hit, by the source's call; i = inactive; ? = inconclusive; / = not tested or not shown; ! = not active in a repeat; [ ] = another dose, or the depositor's remark. Unless noted, calls follow the shape of the dose curve; as a rule, active = well fitted curve in the direction sought with a large enough effect; inconclusive = small, poorly fitted or top-dose-only effect, or another doubt; inactive = no such curve, though single readings can be large; an effect the other way counts as inactive or inconclusive. Potency is read from the fitted curve at half-maximal effect.
SMILES,HEK293 cAMP cs,Bst PK mod,Luciferase inh,ALOX15 inhib,TSHR ag,Tau fil binding
O=S1(=O)C=CC(N2CCOCC2)C1 (stereo not drawn),-3.3%,/,2.8%,5.0%,0.8%,5.3%
C#CCCCO/N=C1/C[C@@H](O)[C@@H](O)[C@@H]2[C@@H]3C(=O)N(Cc4ccc5c(c4)OCO5)C(=O)[C@H]3CC[C@H]12,-1.7%[11.4 µM],/,0.2%[11.4 µM],-1.0%[11.4 µM],-7.3%[11.4 µM],/
O=C(CC(=O)Nc1ccccn1)Nc1ccccn1,2.8%,>57,-1.7%,-0.4%,3.1%,-0.6%
COc1cccc(NC(=O)CNC(C)CCC(C)C)c1 (stereo not drawn),22.2%,>57,3.9%,-5.8%,12.7%,20µM*
COCCn1c(SCC(=O)N2CCC(C)CC2)nc2ccccc2c1=O,20µM*,>57,3.8%,-0.8%,?,3.0%
Cc1cc(N/C=C/C(=O)c2cccc3ccccc23)no1,/,9.31*,0.3%[25.5 µM],/,/,/
C=CCn1c(C)cc(C(=O)CSc2nc3ccccc3c(=O)[nH]2)c1C,25.1µM*,i,-18.2%,-14.0%,?,-9.4%
CCn1c2ccccc2c2cc(C3C(C#N)=C(N)Oc4n[nH]c(COC)c43)ccc21 (stereo not drawn),-0.3%,>57,0.3%,-29.0%,11.1%,?
COc1ccc(-c2nc3cnc(Oc4cccc(Cl)c4)nc3n(CCC#N)c2=O)cc1,6.8%,/,0.4%[11.4 µM],-13.1%,/,50.3%
COc1cccc(C(=O)Nc2cccc(NC(C)=O)c2)c1,5.0%,/,-8.2%,-2.3%,/,-7.2%
CCCCC(CC)Cn1c2nc3ccccc3nc2c2c(=N)oc(C)nc21 (stereo not drawn),?,>57,6.9%,-9.7%,?,2.51µM*
COc1ccc(NC(=O)c2ccco2)cc1NC(=O)c1cc2ccccc2o1,?,>57,0.3%,-3.5%,?,121.2%
O=C(COc1ccccc1O)Nc1ccc(Cl)cc1,-9.3%,10.6*,-3.4%,-9.6%,-3.0%,-0.2%
Cc1cc(C)c(NC(=O)CN2C(=O)NC3(CCCCC3)C2=O)c(C)c1,1.4%,>57,-1.5%,-1.7%,3.6%,2.3%
O=[N+]([O-])c1ccc2c(c1)Cc1cc(N=Cc3ccc4c(c3)OCO4)ccc1-2,-13.2%[11.4 µM],/,-2.7%[11.4 µM],4.4%[11.4 µM],-4.5%[11.4 µM],0.8%[11.4 µM]
Nc1nnc(SCC(=O)NCc2ccc3c(c2)OCO3)s1,-5.8%,>57,4.6%,-15.3%,-7.9%,2.9%
O=C(COc1ccc2ccc(=O)oc2c1)Nc1ccc2c(c1)OCCO2,-6.7%,/,12.6µM*,-3.6%,0.4%[11.4 µM],403.1%
CC(C)Cc1nc2oc3c(N4CCN(CCO)CC4)ncnc3c2c2c1CCCC2,15.8µM*,>57,3.0%,-1.5%,?,52.4%
Cn1c(-c2ccc(Cl)cc2)cnc1N,8.0%,/,7.5%,24.1%,1.5%,-22.0%
COc1ccccc1CNc1nc(-c2ccc(C(=O)N(C)C)cc2)nc2ccccc12,?,/,-3.9%[2.29 µM],-5.5%,?,-6.2%
O=C(NCc1ccccc1)[C@@H]1C[C@H]1[C@@H](NP(=O)(c1ccccc1)c1ccccc1)c1ccccc1,?,/,/,/,?,-3.2%
CC(C)C(=O)Nc1cccc(NC(=O)c2cc3ccccc3o2)c1,18.2%,i,12.6µM*,-4.5%,/,10.2%
CC1CCC2C(=O)OC(CN=[N+]=[N-])CN2C1c1ccc(Br)cc1 (stereo not drawn),5.01µM*!,/,/,4.6%[11.4 µM],?,/

# Screens deposited in PubChem by National Center for Advancing Translational Sciences (NCATS).
